Measurements published in PubChem BioAssay (EPA / NIEHS).
Activity calls are given as the source filed them. Rule for the calls: active = hit-call score of the fitted dose curve at least 0.9, where 1 is the maximum; inactive = score below 0.9.

Assay: CEETOX_H295R_MTT_cell_viability: Viability Assessment in the CeeTox HT-H295R MTT Assay (AID 2283718);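 for AC50: curve fitted both ways so AC50 may mark viability loss or gain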
Procedure: CEETOX_H295R is a cell-based, multiplexed-readout assay that uses H295R, a human adrenal gland cell line, with measurements taken at 48 hours after chemical dosing in a 96-well plate.CEETOX_H295R_MTT_cell_viability is one of 23 assay component(s) measured or calculated from the CEETOX_H295R assay. It is designed to make measurements of cell number, a form of viability reporter, as detected with […] signals by MTT cytotoxicity assay technology.The assay component endpoint CEETOX_H295R_MTT_cell_viability was analyzed with bidirectional fitting relation to DMSO as the negative control and baseline of activity. Using a type of viability reporter in the MTT cytotoxicity assay, gain or loss-of-signal activity can be used to monitor cellular processes to understand changes in proliferation. To generalize the intended target to other relatable targets, this assay endpoint is annotated to cell cycle, where the subfamily is proliferation.
Cell culture and media preparation procedures were conducted in accordance with OECD Test No. 456 guidelines, with minor modifications. H295R cells (ATCC CRL-2128) were expanded for 5 passages and frozen in batches in liquid nitrogen. Prior to the steroidogenesis assay, H295R cells were thawed and passed at least 4 times. The maximum passage was 10. Cells were maintained in a 1:1 mixture of DMEM/F12 supplemented with 5ml/L ITS+ Premix (BD Bioscience) and 12.5 ml/L Nu-Serum (BD Bioscience). After seeding cells into 96-well plates at 50-60% confluency, cells were allowed to adhere overnight. Prior to chemical testing, culture medium was replaced with 175 uL medium containing 10 uM forskolin to stimulate steroidogenesis for 48 hours. Following prestimulation, forskolin medium was replaced with medium containing test chemical solubilized in DMSO (ensuring a final concentration of 0.1% DMSO). Test chemicals were incubated for 48 hours, then the medium was removed and split into 2 vials containing approximately 75uL each, and stored at -80 C prior to hormone analysis. For steroid quantification, media samples were shipped to OpAns, LLC (Durham, NC) on dry ice, and samples were thawed to room temperature prior to liquid-liquid extraction. Steroid hormones were extracted from media samples using methyl tertbutyl ether (MTBE). An extra derivatization with dansyl chloride was included for estrogen (estrone and estradiol) detection only. Steroid hormones were separated by HPLC, eluted using a reverse phase C18 gradient with electrospray positive ionization, followed by quantification by tandem mass spectrometry (MS/MS). Data were acquired on a MassHunter Workstation Acquisition version B03.01 (Agilent Technologies, Inc.) and processed using MassHunter Quantitative Analysis for QQQ. Accuracy was determined for each hormone analyte from 3 standards to determine upper and lower limits of quantification (ULOQ and LLOQ, respectively) using a 7-point standard curve. Precision and accuracy of the extraction and quantification methods were calculated as the percent relative standard deviation (%RSD) of the spiked standards and percent spiked standard recovered, respectively. The goal was to achieve 100% accuracy (i.e., recover all spiked-in standard at quantification with minimal loss during run time) and good precision (i.e., have %RSD <15% to ensure reproducibility). Test medium was removed following chemical exposure, and cell viability was evaluated in the same wells by MTT. MTT procedures were as follows: after removal of test medium, 500 uL of 0.5 mg/ml of 3-[4,5-dimethylthiazol-2-y]2,5-diphenyltetrazoliumbromide solution was added to the cells. Following a 4-hour incubation at 37 C and 5% CO2 to allow formazan-crystal formation, the MTT solution was removed and blue formazan salt crystals were solubilized using 500uL anhydrous isopropanol with shaking for 20 minutes. Absorbance was read at 570 and 650nm using a Packard Fusion microplate reader. […]
With `CCOC(=O)[C@@H](C)Oc1ccc(Oc2nc3ccc(Cl)cc3o2)cc1` the outcome was “inactive”.
With `Cc1cc(=O)oc2cc(N(C)C)ccc12` the outcome was “inactive”.
For `O=C(Nc1ccc2c(O)c(N=Nc3ccc(N=Nc4ccc(S(=O)(=O)O)cc4)cc3)c(S(=O)(=O)O)cc2c1)c1ccccc1`, the outcome was “inactive”.
With `CC(C)(C)CC(C)(C)c1ccc(OCCOCC[N+](C)(C)Cc2ccccc2)cc1` the outcome was “inactive”.
With `CCc1cc(C(C)(C)C)c(O)c(C(C)(C)C)c1` the outcome was “inactive”.
With `CC=Cc1ccc(OCC)c(O)c1` the outcome was “inactive”.
For `COc1ccc(N=Nc2cc(C)c(N=Nc3ccc(S(=O)(=O)O)cc3)cc2OC)cc1`, the outcome was “inactive”.
For `COc1ccc(OC)c(N=Nc2c(O)ccc3ccccc23)c1`, the outcome was “inactive”.
In the case of `CC1(C)C(=O)N(Cl)C(=O)N1Br`, the outcome is reported as “inactive”.
For `CCCCCCCCN1CCCC1=O`, the AC50 was 882 nM (active).
In the case of `Nc1ccc(N)c2c1C(=O)c1ccccc1C2=O`, the outcome is reported as “inactive”.
For `BrCc1cccc(Oc2ccccc2)c1`, the outcome was “inactive”.
For `CC(CN=Cc1ccccc1O)N=Cc1ccccc1O` (stereo unspecified), the AC50 was 2570 nM (active).
For `C=C[Si]1(C)O[Si](C)(C=C)O[Si](C)(C=C)O[Si](C)(C=C)O1` (stereo unspecified), the outcome was “inactive”.
For `CC=Cc1ccc(OC)c(OC)c1`, the outcome was “inactive”.
With `COc1ccc(CCN2CCC(Nc3nc4ccccc4n3Cc3ccc(F)cc3)CC2)cc1` the outcome was “inactive”.
With `CCC(C)c1cc([N+](=O)[O-])cc([N+](=O)[O-])c1OC(=O)OC(C)C` (stereo unspecified) the outcome was “inactive”.
For `CC(C)Nc1nc(N)nc(Cl)n1`, the outcome was “inactive”.
In the case of `COCCc1ccc(OCC(O)CNC(C)C)cc1` (stereo unspecified), the outcome is reported as “inactive”.
For `OCc1cccc(Oc2ccccc2)c1`, the outcome was “inactive”.
With `C=C1CC[C@H](O)C/C1=C/C=C1\CCC[C@]2(C)[C@@H]([C@H](C)/C=C/[C@H](C)C(C)C)CC[C@@H]12` the AC50 was 83400 nM (active).
